Publication PMC5540273 (PLoS ONE, 2017)
Where “and” joins values, the source holds several entries; their conditions need not be identical. Equal entries are not always repeated. Where two headings read alike, the source gives them in different places.

Assays:
PIKFYVE = conditions: concentration: 1 μM, replicates: in singlicate, n = 1
PIM1 = conditions: concentration: 1 μM, replicates: in singlicate, n = 1
PIM2 = conditions: concentration: 1 μM, replicates: in singlicate; n = 1
PIM3 = conditions: concentration: 1 μM, replicates: in singlicate, n = 1
PIP5K1A = conditions: concentration: 1 μM, replicates: in singlicate, n = 1
PIP5K1C = conditions: concentration: 1 μM, replicates: in singlicate, n = 1
PIP5K2B = conditions: concentration: 1 μM, replicates: in singlicate, n = 1
PIP5K2C = tested on: T1, PIP5K2C; conditions: concentration: 1 μM, replicates: in singlicate, n = 1
T1 construct: gene PIP4K2C

PKAC-alpha = tested on: T2, PKAC-alpha; conditions: concentration: 1 μM, replicates: in singlicate, n = 1
T2 construct: gene PRKACA

PKAC-beta = tested on: T3, PKAC-beta; conditions: concentration: 1 μM, replicates: in singlicate, n = 1
T3 construct: gene PRKACB
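Note: KINOMEscan kinase panel screen.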

SMILES | %Inh (PIKFYVE) | %Inh (PIM1) | %Inh (PIM2) | %Inh (PIM3) | %Inh (PIP5K1A) | %Inh (PIP5K1C) | %Inh (PIP5K2B) | %Inh (PIP5K2C) | %Inh (PKAC-alpha) | %Inh (PKAC-beta) | %Inh (PIKFYVE; 1 µM) | %Inh (PIP5K1A; 1 µM) | %Inh (PIP5K1C; 1 µM) | %Inh (PIP5K2B; 1 µM) | %Inh (PIP5K2C; 1 µM) | %Inh (PKAC-alpha; 1 µM) | %Inh (PKAC-beta; 1 µM) | %Inh (PIM1; 1 µM) | %Inh (PIM3; 1 µM)
O=C(NCCNc1ccnc(Nc2ccc(F)cc2)n1)Nc1ccccc1F [GSK1379880] | 0% | 0% | 0% | 0% | 0% | 24% | 0% | 38% | 8% | 0% | – | – | – | – | – | – | – | – | –
Cc1nnc(-c2ccc3ncc(-c4ccc(S(C)=O)cc4)n3c2)o1 (stereo not drawn) | 0% | 0% | 2% | 0% | 2% | 0% | 39% | 0% | 2% | 8% | – | – | – | – | – | – | – | – | –
CN(C(=O)c1ccc(-c2cc(-c3c[nH]nc3-c3ccccn3)ccn2)cc1)C1CCOCC1 [GW810083] | 40% | 0% | 0% | 0% | 0% | 31% | 0% | 49% | 0% | 0% | – | – | – | – | – | – | – | – | –
N#Cc1c(N2CCOCC2)sc(-c2ccn[nH]2)c1-c1ccc(Cl)cc1 | 44% | 18% | 0% | 16% | 0% | 0% | 7% | 0% | 0% | 0% | – | – | – | – | – | – | – | – | –
COc1ccc(COc2cc(-n3cnc4ccccc43)sc2C(N)=O)cc1 [GSK1024304] | 0% | 11% | 0% | 0% | 17% | 45% | 5% | 3% | 0% | 0% | – | – | – | – | – | – | – | – | –
Nc1nccc(-c2c(-c3ccc(F)cc3)ncn2C2CCN(CC(F)(F)F)CC2)n1 [SB-236560] | 59% | 0% | 0% | 0% | 47% | 7% | 0% | 60% | 0% | 11% | – | – | – | – | – | – | – | – | –
CC(C)(C)n1cnc2c(N)ncnc21 [SKF-97359] | 51% | 0% | 0% | 0% | 32% | 51% | 24% | 34% | 0% | 20% | – | – | – | – | – | – | – | – | –
O=C1NC(=O)C(N2CCc3ccccc32)=C1c1cccc(Cl)c1 [SB-408010] | 4% | 16% | 9% | 6% | 0% | 39% | 0% | 0% | 11% | 14% | – | – | – | – | – | – | – | – | –
Fc1ccc(-c2ncn(CCCN3CCOCC3)c2-c2ccccn2)cc1 [SB-211742] | 9% | 0% | 8% | 0% | 22% | 47% | 0% | 27% | 0% | 32% | – | – | – | – | – | – | – | – | –
[2H]C([2H])(c1cccc(C(F)(F)F)c1C)n1ccn2c(=O)nc(N3CCOCC3)cc12 [GSK2336394] | 0% | 0% | 0% | 0% | 0% | 31% | 4% | 0% | 0% | 12% | – | – | – | – | – | – | – | – | –
COc1ccc(Nc2ncc(C#N)c(Nc3ccccc3C(N)=O)n2)cc1N1CCN(C)CC1.Cl [GSK1558669] | 94.4% | 97.4% | 0% | 93.3% | 56% | 65% | 90% | 90.6% | 76% | 76% | – | – | – | – | – | – | – | – | –
CN1c2ccc(NCc3ccc(F)cc3)cc2-c2c(cnn2C)S1(=O)=O | 32% | 0% | 2% | 0% | 31% | 31% | 0% | 3% | 9% | 0% | – | – | – | – | – | – | – | – | –
NS(=O)(=O)c1cccc(-c2ccc3ncc(N4CCOCC4)nc3c2)c1 [GSK1535721] | 11% | 14% | 0% | 0% | 0% | 48% | 11% | 75% | 0% | 0% | – | – | – | – | – | – | – | – | –
c1ccc(-c2n[nH]cc2-c2ccnc3ccccc23)nc1 [GW271431] | 0% | 8% | 0% | 3% | 0% | 0% | 15% | 4% | 9% | 14% | – | – | – | – | – | – | – | – | –
O=c1cc(N2CCOCC2)nc2n(Cc3cccc(Cl)c3Cl)c(C3CC3)nn12 [GSK2358994] | 0% | 0% | 22% | 0% | 0% | 0% | 0% | 0% | 25% | 5% | – | – | – | – | – | – | – | – | –
O=C(Nc1cccc(-c2nn3ncccc3c2-c2ccnc(Nc3cccc(C(F)(F)F)c3)n2)c1)c1c(F)cccc1F [GSK299495] | 15% | 0% | 0% | 0% | 18% | 37% | 100% | 68% | 12% | 6% | – | – | – | – | – | – | – | – | –
CN(C1=C(c2ccccc2)C(=O)NC1=O)c1ccccc1 [SB-334860] | 10% | 19% | 0% | 0% | 8% | 37% | 7% | 10% | 4% | 0% | – | – | – | – | – | – | – | – | –

SMILES | %Inh (PIKFYVE) | %Inh (PIM1) | %Inh (PIM2) | %Inh (PIM3) | %Inh (PIP5K1A) | %Inh (PIP5K1C) | %Inh (PIP5K2B) | %Inh (PIP5K2C) | %Inh (PKAC-alpha) | %Inh (PKAC-beta) | %Inh (PIKFYVE; 1 µM) | %Inh (PIP5K1A; 1 µM) | %Inh (PIP5K1C; 1 µM) | %Inh (PIP5K2B; 1 µM) | %Inh (PIP5K2C; 1 µM) | %Inh (PKAC-alpha; 1 µM) | %Inh (PKAC-beta; 1 µM) | %Inh (PIM1; 1 µM) | %Inh (PIM3; 1 µM)
Cc1nnc(-c2ccc(C)c(-c3ccc(C(=O)Nc4ccc(NS(C)(=O)=O)cc4)cc3)c2)o1 [GW702865] | 4% | 0% | 0% | 0% | 52% | 26% | 17% | 18% | 0% | 0% | – | – | – | – | – | – | – | – | –
C[C@@H](Oc1cc(-n2cnc3ccc(NC(=O)NC(C)(C)C)cc32)sc1C(N)=O)c1ccccc1Cl [GSK346294] | 37% | 17% | 0% | 0% | 35% | 48% | 10% | 42% | 4% | 0% | – | – | – | – | – | – | – | – | –
Cl.Oc1cccc(Nc2ccnc3cc(-c4ccncc4)ccc23)c1 [GW494601] | 44% | 28% | 0% | 0% | 35% | 75% | 9% | 85% | 0% | 0% | – | – | – | – | – | – | – | – | –
COc1ccc(S(=O)(=O)NC2CCN(c3cc(C)nc(Nc4cccc(C#N)c4)n3)CC2)cc1.O=C(O)C(F)(F)F [GSK1653539] | 0% | 25% | 0% | 0% | 0% | 11% | 0% | 37% | 0% | 0% | – | – | – | – | – | – | – | – | –
N#Cc1ccc(-c2cc(-c3c[nH]nc3-c3ccccn3)ccn2)cc1 [GW693028] | 0% | 0% | 0% | 0% | 7% | 71% | 23% | 7% | 0% | 0% | – | – | – | – | – | – | – | – | –
Cc1c2ccc(N(C)c3ccnc(Nc4cccc(S(N)(=O)=O)c4)n3)cc2nn1Cc1ccccc1.Cl.Cl [GW787226] | 0% | 0% | 0% | 0% | 0% | 0% | 0% | 0% | 17% | 4% | – | – | – | – | – | – | – | – | –
CC(C)(CN)c1nc(-c2ccc(Cl)c(O)c2)c(-c2ccncc2)[nH]1.O=C(O)C(F)(F)F [SB-477794] | – | 0% | 0% | 0% | – | – | – | – | – | – | 31% and 49% | 40% and 61% | 3% and 61% | 0% and 19% | 64% and 49% | 86% and 87% | 56% and 89% | – | –
Cl.Cl.Cl.Fc1ccc(-c2ncn(C3CCNCC3)c2-c2ccnc(Nc3ccccc3)n2)cc1 [SB-238039] | – | – | 0% | – | – | – | – | – | – | – | 5% and 24% | 46% and 0% | 25% and 0% | 24% and 0% | 48% and 41% | 64% and 46% | 73% and 65% | 15% and 2% | 19% and 0%
CCc1nc(-c2cccc(C)c2)c(-c2ccnc(NCc3ccccc3)c2)s1 | 0% | 21% | 0% | 25% | 0% | 14% | 38% | 0% | 0% | 0% | – | – | – | – | – | – | – | – | –
Cc1ccc(NC(=O)c2ccnc(N3CCN(C)CC3)c2)cc1-c1ccc(C(=O)NCC2CC2)cc1 [GW775604] | 0% | 0% | 0% | 4% | 0% | 0% | 0% | 0% | 0% | 0% | – | – | – | – | – | – | – | – | –
COc1cc2c(cc1OCCN1CCN(C)CC1)ncc1c3ccc(C#N)cc3[nH]c21 | 64% | 34% | 90.9% | 63% | 57% | 55% | 94.8% | 35% | 0% | 0% | – | – | – | – | – | – | – | – | –
Fc1ccc(-c2nn3c(OCC(F)(F)F)cccc3c2-c2ccncc2)cc1 [GW514784] | 51% | 0% | 0% | 0% | 50% | 69% | 18% | 32% | 6% | 32% | – | – | – | – | – | – | – | – | –
COCCNC(=O)c1ccc(-c2cc(C(=O)NC3CC3)cc(F)c2C)cc1 [GW868318] | 43% | 15% | 3% | 29% | 1% | 0% | 0% | 0% | 9% | 37% | – | – | – | – | – | – | – | – | –
O=C(Nc1n[nH]c2cc(-c3cccc(F)c3)ccc12)C1CC1 [SB-735464] | 0% | 2% | 0% | 4% | 37% | 18% | 5% | 11% | 3% | 6% | – | – | – | – | – | – | – | – | –
COc1cc(Nc2nccc(N3CCC(NC(=O)c4cccc(NC(C)=O)c4)C3)n2)cc(OC)c1OC (stereo not drawn) [GSK1379754] | 0% | 0% | 0% | 0% | 0% | 45% | 18% | 92.4% | 3% | 11% | – | – | – | – | – | – | – | – | –
Cn1ccc2ncnc(Oc3ccc(NC(=O)Nc4ccncc4)c(Cl)c3)c21 | 8% | 0% | 13% | 1% | 24% | 5% | 11% | 0% | 1% | 2% | – | – | – | – | – | – | – | – | –
